Compounds with a hit are over-represented: about 11% of the library has one in this group of screens.
IMPase Li cell: IMPase inhibition in cells with lithium potentiation. CHO-M1 cells, IP1 TR-FRET (IP-One), carbachol + lithium. Potency, µM (doses to about 59.4 µM), without a hit: top-dose activity, negative = IMPase inhibition, actives largely listed as inhibitors. actives 0.35% (n = 210,000). AID 1457;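 note: IP1 builds up when IMPase is blocked and the TR-FRET signal falls; potency is the fitted concentration of half-maximal effect; plate controls were basal vehicle for no effect and high inhibitor control for full effect; nearly all actives have a fitted effect of over 50% in size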
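Lithium-sensitised IP1 accumulation assay; M1-expressing CHO cells treated 30 min at 37C with compound. Competitive antibody detection by time-resolved FRET followed a 10 min room-temperature lysis step.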
ALDH1A1 block: inhibitors of human aldehyde dehydrogenase 1A1 | actives 7.3% (n = 220,000) | P00352 | AID 1030 | Potency, µM (highest dose often 75.3 µM), without a hit: top-dose activity, negative = inhibition, most hits filed as inhibitors | Purified ALDH1A1, NADH fluorescence, propionaldehyde substrate; active = well fitted inhibition curve with a large enough effect, not every such curve was filed as active; inconclusive = small, poorly fitted or top-dose-only effect, or another doubt; inactive = no such curve, though single readings can be large or run the other way;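 note: potency is the fitted concentration of half-maximal effect; plate controls were no enzyme wells and a reference inhibitor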
Target sequence (P00352 whole entry, looked up): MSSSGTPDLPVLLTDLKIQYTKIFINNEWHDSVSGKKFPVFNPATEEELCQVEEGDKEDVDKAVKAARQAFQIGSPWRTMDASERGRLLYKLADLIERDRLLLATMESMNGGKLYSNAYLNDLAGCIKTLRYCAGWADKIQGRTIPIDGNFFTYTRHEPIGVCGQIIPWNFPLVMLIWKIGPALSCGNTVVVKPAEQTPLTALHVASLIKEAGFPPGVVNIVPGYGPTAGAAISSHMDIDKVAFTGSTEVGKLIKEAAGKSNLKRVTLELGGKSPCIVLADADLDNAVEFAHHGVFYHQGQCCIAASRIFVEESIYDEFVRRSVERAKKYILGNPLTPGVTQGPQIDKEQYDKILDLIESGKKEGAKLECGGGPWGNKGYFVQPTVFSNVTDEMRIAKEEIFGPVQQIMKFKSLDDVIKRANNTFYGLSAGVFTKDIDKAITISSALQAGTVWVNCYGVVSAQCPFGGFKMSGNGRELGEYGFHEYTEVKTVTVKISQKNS
ALOX12 inhib: inhibitors of human 12-lipoxygenase (ALOX12); P18054; purified 12-hLO, xylenol orange hydroperoxide absorbance; Potency, µM (doses to about 57.1 µM), inactives show top-dose activity change, negative = inhibition, most hits filed as inhibitors; actives 0.12% (n = 150,000); AID 1452; note: potency is the fitted concentration of half-maximal effect; nearly all actives have a fitted effect of over 55% in size
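Hydroperoxide formation by human 12-lipoxygenase from 40 uM arachidonic acid was followed colorimetrically via ferric-xylenol orange complex, using the 573/405 nm absorbance ratio. Enzyme concentration was 150 nM, with 30 min reaction at room temperature.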
IMPase inh: membrane-permeable compound that blocks inositol monophosphatase; P97697; CHO-M1 cells, IP1 accumulation, HTRF TR-FRET ratio; inhibition (IP1 accumulation), % at 46.1 µM; 120,000 tested, under 10 active; AID 901; active = well fitted curve in the direction sought with a large enough effect in the signal ratio, not every such curve was filed as active; inconclusive = small, poorly fitted or top-dose-only effect, or a change in a side signal; inactive = no such curve, though single readings can be large or run the other way; the % refers to the signal ratio;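 note: cells stimulated with carbachol in lithium chloride buffer; plate controls were DMSO basal wells for no effect and reference inhibitor wells for full effect; higher means more IMPase inhibition seen as more IP1 and lower FRET ratio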
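In this qHTS, compounds (final up to 46 uM) act on CHO-M1 cells that are then activated through the M1 receptor with carbachol, in pH 7.4 buffer containing 50 mM LiCl, for 30 min. IP1 accumulation is quantified by the IP-One immunoassay.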
HPGD block: HPGD (human) dehydrogenase inhibition | Potency, µM, inactives show at the highest dose activity change, negative = inhibition, actives largely listed as inhibitors | actives 4.3% (n = 150,000) | purified HPGD, NADH fluorescence kinetic, PGE2 substrate | P15428; active = well fitted inhibition curve with a large enough effect, not every such curve was filed as active; inconclusive = small, poorly fitted or top-dose-only effect, or another doubt; inactive = no such curve, though single readings can be large or run the other way; note: potency is the fitted concentration of half-maximal effect
Target sequence (P15428 whole entry, looked up): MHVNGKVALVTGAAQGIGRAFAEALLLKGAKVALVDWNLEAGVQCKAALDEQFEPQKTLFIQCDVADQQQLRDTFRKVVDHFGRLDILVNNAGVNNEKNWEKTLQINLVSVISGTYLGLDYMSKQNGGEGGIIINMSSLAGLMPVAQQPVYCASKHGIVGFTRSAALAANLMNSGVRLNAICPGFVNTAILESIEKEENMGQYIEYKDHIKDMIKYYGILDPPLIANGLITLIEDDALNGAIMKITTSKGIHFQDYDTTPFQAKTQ
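20 nM HPGD preincubated 15 min at room temperature with compound in 50 mM Tris-HCl pH 8, 0.01% Tween 20. Started with 1 mM NAD+ and 30 uM prostaglandin E2; NADH fluorescence (360/450 nm) read 5 times over 30-s intervals, last minus first.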
PNC assembly inh: blocks assembly of the perinucleolar compartment; actives 3.1% (n = 140,000); activity change (PNC), negative = inhibition, % at 10 µM; PC3M PTB-GFP, PNC prevalence imaging, 16 h; hits give low values;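 active = readout at or below -70, meaning at least 70% loss of cells showing the perinucleolar compartment, a nuclear body marking cancer cells; inconclusive = readout between -30 and a set limit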;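 note: plate controls were DMSO wells for no effect and camptothecin positive control wells for full effect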
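Compounds are pinned in duplicate onto adhered PC3M cells stably expressing GFP-tagged PTB and incubated 16 h at 37 C. Cells are then fixed, nuclei stained with Hoechst, and PNC-positive cells counted.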
* = called active by the depositor; ? = inconclusive; . = no result given; [ ] = another dose, or the depositor's remark. Unless noted, calls come from the whole dose curve; as a rule, active = well fitted curve in the direction sought with a large enough effect; inconclusive = small, poorly fitted or top-dose-only effect, or another doubt; inactive = no such curve, though single readings can be large; an effect the other way counts as inactive or inconclusive. Unless noted, % is set by controls: 0 for no effect and ±100 for the full control effect.

SMILES	IMPase Li cell	ALDH1A1 block	ALOX12 inhib	IMPase inh	HPGD block	PNC assembly inh
COc1ccc(-c2nc3cnc(N4CCNCC4)nc3n(-c3ccccc3)c2=O)cc1	4.4%	?	-5.1%	.	?	.
COc1cc(/C=C2/C(=O)NN(c3cccc(C)c3)C2=O)cc([N+](=O)[O-])c1O	15.5%	?	.	.	.	.
CCCCNc1nc(C)nc2c1nc(-c1ccccc1)n2CCCN(C)C	0.6%	?	0.9%	.	?	.
COc1cccc(C(=O)NCCOc2cc(C)cc(C)c2)c1	-2.5%	15.8µM*	1.6%	.	-9.5%	49.0
[Li+]	6.0%	5.0%	-2.0%	0.7	-9.0%	.
C=CCc1cc(/C=C2/NC(=O)NC2=O)cc(OCC)c1O	-8.8%	-7.1%	.	.	.	.
Cc1ccc(/C=C/C(=O)c2ccc(C)cc2)cc1	6.2%	-10.8%	-3.0%	4.4	-6.8%	15.6
CCNC(=O)C(C)Oc1ccc(Cl)cc1Cl (centres undefined)	10.2%	-13.1%	.	.	.	.
C[C@@](N)(C(=O)O)c1ccc(P(=O)(O)O)cc1	-0.1%	17.7%	-3.3%	-1.4	-5.9%	.
CCSc1cc(C2C(C#N)=C(N)OC(C)=C2C(=O)OC)c(C)o1 (centres undefined)	14.0%[38.3 µM]	20µM*	-4.3%	6.8	-25.6%	28.0
CO[C@@H]1COC(=O)[C@H](COCc2ccccc2)NC(=O)C/C=C\[C@@H](C)[C@H](OC)COC(=O)[C@H](COCc2ccccc2)NC(=O)C/C=C\[C@H]1C	.	1.8%[13.5 µM]	.	.	.	.
Cc1ccc(CSC2=Nc3ccccc3C3=NC(CCC(=O)N4CCN(c5ccccc5)CC4)C(=O)N23)cc1 (centres undefined)	.	.	.	-3.1	.	.
CC(=O)Nc1ccc(S(=O)(=O)N2CCCc3ccccc32)cc1	27.0%[38.3 µM]	-7.4%	-3.2%	1.3	-12.7%	-2.5
Nc1ccc(Oc2ccc3c(c2)C(=O)N(CC2CCCO2)C3=O)cc1 (centres undefined)	.	28.2µM*	.	.	.	.
COc1ccc(OC)c(C(c2nnnn2CC2CCCO2)N2CCN(C)CC2)c1 (centres undefined)	12.3%[38.3 µM]	?	0.6%	8.2	-6.2%	33.2
Cc1cc(=O)oc2cc(OCC(=O)NCCc3nc4ccccc4[nH]3)ccc12	-10.8%[38.3 µM]	?	18.8%	7.8	?	-86.6*
CC(C)c1ccc(O)c(N)c1	20.1%[38.3 µM]	28.2µM*	?	7.6	-20.7%	16.8
CC(=O)c1sc(NC(=O)c2c(F)cccc2F)nc1-c1ccccc1	-14.2%	11.2µM*	.	.	.	.
CCOC(=O)c1sc(NC(=O)CSc2nnnn2-c2ccc(C)cc2C)nc1C	10µM*	?	-2.9%	8.5	-22.7%	-24.6
O=C(NCCc1ccccc1)C1CCN(S(=O)(=O)c2cccs2)CC1	-13.3%[38.3 µM]	10µM*	-5.9%	-2.2	-3.2%	?
CC(C)CN1CC2(CCN(C(=O)c3cnccn3)CC2)C1	27.4%	-0.3%	1.7%	.	-6.6%	.
Cc1ccc(OCC(O)Cn2c(N3CCOCC3)nc3c2c(=O)[nH]c(=O)n3C)cc1 (centres undefined)	.	3.3%	-1.2%	5.0	.	-94.0*
Cc1nn(CC(=O)Nc2nnc(CC(=O)N3CCCC3)s2)c(=O)c2ccccc12	.	1.8%	0.9%	7.3	.	?
O=C(CN1C(=O)c2cccc3cccc1c23)Nc1cccc(F)c1	.	.	.	1.8	.	.
COc1ccc(S(=O)(=O)NCCc2c(C)nn(C)c2Oc2ccccc2)cc1	9.6%	0.631µM*	-4.1%	3.6	4.2%	-27.5
SMILES	IMPase Li cell	ALDH1A1 block	ALOX12 inhib	IMPase inh	HPGD block	PNC assembly inh
CC(O)CN=c1cc(-c2ccccc2)oc2ccc(Cl)cc12 (centres undefined)	0.2%[38.3 µM]	?	-2.4%	13.9	-19.6%	13.7
O[C@@H](c1cc(-c2ccccc2)nc2c1ccc1ccccc12)C1CCCCN1 (some centres undefined)	-5.3%	0.1%[13.5 µM]	.	.	-10.6%	.
COc1ccc(S(=O)(=O)N2CCN(CC(=O)Nc3cc(OC)cc(OC)c3)CC2)cc1	-4.2%[38.3 µM]	?	-5.8%	0.9	-12.1%	55.9
CCOCCCNC(=S)Nc1ccc(S(N)(=O)=O)cc1	2.2%	5.4%	-1.9%	.	14.1µM*	12.2
Cc1cc(-n2c(C)cc(C(=O)COc3ccc([N+](=O)[O-])cc3)c2C)no1	10.0%	-5.3%	.	.	.	.
O=c1[nH]c(CSc2nnc(COc3ccccc3)n2-c2ccccc2)nc2ccccc12	25.9%[38.3 µM]	17.8µM*	-13.1%	2.9	-9.7%	?
CCOC(=O)c1cc(-c2ccncc2)nc2c1c(C)nn2-c1ccccn1	18.7%[38.3 µM]	?	-4.3%	15.1	-10.2%	-100.0*
Cc1noc(C)c1C(=O)N1CCCc2ccccc21	14.4%[38.3 µM]	25.1µM*	-6.1%	9.5	-25.7%	26.4
CN(C)c1ccc(-c2cncnc2NCCN2CCOCC2)cc1	18.9%	-13.7%	.	.	.	.
COc1ccc(Oc2cc(C)nc(Cl)n2)nn1	-4.3%	8.91µM*	.	.	.	.
COC(=O)[C@H]1[C@@H](C)N(Cc2ccccc2)C(=O)N[C@H]1c1cccc(C(F)(F)F)c1	12.3%	12.2%[13.5 µM]	2.7%[11.4 µM]	.	-7.5%	.
c1ccc(OCc2nnc3sc(C4COc5ccccc5O4)nn23)cc1 (centres undefined)	-1.9%[38.3 µM]	10µM*	-3.1%	9.9	7.08µM*	3.4
O=S(=O)(NCc1ccco1)c1cccc2cccnc12	5.5%	4.4%	-1.2%	-3.8	-8.9%	-100.0*
CCCCN1C(=O)/C(=C/C=C2\Oc3ccccc3N2CC)SC1=S	17.5%	?	.	.	.	.
CC1CC(C)CN(S(=O)(=O)c2ccc(NC(=O)C3COc4ccccc4O3)cc2)C1 (centres undefined)	25.0%	-3.2%	-3.9%	-2.6	-18.6%	-121.7*
CC(Sc1ccccn1)C(=O)Nc1ccccc1 (centres undefined)	12.9%[38.3 µM]	-2.2%	-7.1%	-4.6	28.2µM*	?
CCCCCCCC/C=C\CCCCCCCC(=O)N(CCO)CCO	-9.3%	?	-0.4%	.	-8.4%	.
Cc1ccc(C)c(C(=O)Cn2ncc(Cl)c(Cl)c2=O)c1	20.0%[38.3 µM]	14.1µM*	-2.9%	-5.6	-12.4%	-6.0
COCCNc1nc(-c2ccc(N(C)C)cc2)nc2ccccc12	21.5%	?	-16.2%	.	?	.
O=S(=O)(c1cccs1)N1CCN(CC(O)COc2cccc(Br)c2)CC1 (centres undefined)	36.3%[38.3 µM]	20µM*	-10.4%	0.0	-2.4%	-15.5
Cn1c(=O)n(Cc2ccc(Cl)cc2)c(=O)c2c1nc1n2CCN1Cc1ccco1	-1.1%[38.3 µM]	?	-5.8%	6.8	-4.5%	-6.8
COc1ccc(NC(=O)Cn2c(=O)n(CC3CCCO3)c(=O)c3ccccc32)c(OC)c1 (centres undefined)	-6.3%	0.0282µM*	.	.	.	.
CCOC(=O)N1CCN(C(=O)CN(c2cccc(Cl)c2)S(=O)(=O)c2ccccc2)CC1	.	.	.	-4.7	.	.
